PubChem BioAssay AID602253 (Broad Institute, 2012)
Measured potencies and affinities stand elsewhere. Activity calls are given as the source filed them.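 How the source made its calls: active means compounds lowering polarization whose fitted half-maximal concentration is at most twice their top tested dose; inconclusive means flat curve with 30 to 70 percent inhibition, or poor fit; inactive means the rest.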

Each molecule was assayed against Golgi-associated PDZ and coiled-coil motif-containing protein (Homo sapiens) (UniProt Q9HD26) (assay: disruption of CAL PDZ–reporter peptide interaction – biochemical, fluorescence polarization, Cer-tagged CAL PDZ, dry powder, dose response (AID 602253)). Conditions: Purified CAL PDZ, TMR-peptide fluorescence polarization, 1 h; series mostly up to 35 µM; activity change, negative = inhibition: at the top concentration.

Activity change, negative = inhibition, inactive:
O=C(O)CSc1cc(NS(=O)(=O)c2ccc(Cl)cc2)c2ccccc2c1O -5.53%
O=S(=O)(Nc1cc(Sc2ccccc2)c(O)c2ccccc12)c1ccc(Cl)cc1 -3.34%
CCOc1ccc(S(=O)(=O)Nc2cc(SCC(=O)O)c(O)c3ccccc23)cc1 -2.74%
COc1ccc(S(=O)(=O)Nc2cc(SCC(=O)O)c(O)c3ccccc23)cc1 -3.93%
O=C(O)CSc1cc(NS(=O)(=O)c2ccc(Br)cc2)c2ccccc2c1O -4.08%
O=S(=O)(Nc1ccc(O)c2ccccc12)c1ccccc1 -3.92%
